Results reported in PubChem BioAssay AID2073 (Sanford-Burnham Center for Chemical Genomics, 2009).
About 570 (0.2%) of roughly 290,000 compounds were called active. Roughly 1% stayed inconclusive and do not appear here. No stated cut-off is given here; in the data, active means inhibition mostly above about 51% (no sharp cut-off); inconclusive means no clear call, values can overlap the other calls; inactive means mostly below about 53%. For the sample, actives were picked, then their nearest neighbours and some compounds at random.

Target: Voltage-dependent N-type calcium channel subunit alpha-1B (Homo sapiens) (UniProt Q00975)
Experiment: disruptors of CaV2.2 binding to Mint1 – biochemical, HTRF (AID 2073)
Conditions: HTRF protein-protein interaction, Mint1-CaV2.2, at 20 µM, stronger effect = higher value

Sequence of Voltage-dependent N-type calcium channel subunit alpha-1B (Homo sapiens) (Q00975 whole entry, looked up): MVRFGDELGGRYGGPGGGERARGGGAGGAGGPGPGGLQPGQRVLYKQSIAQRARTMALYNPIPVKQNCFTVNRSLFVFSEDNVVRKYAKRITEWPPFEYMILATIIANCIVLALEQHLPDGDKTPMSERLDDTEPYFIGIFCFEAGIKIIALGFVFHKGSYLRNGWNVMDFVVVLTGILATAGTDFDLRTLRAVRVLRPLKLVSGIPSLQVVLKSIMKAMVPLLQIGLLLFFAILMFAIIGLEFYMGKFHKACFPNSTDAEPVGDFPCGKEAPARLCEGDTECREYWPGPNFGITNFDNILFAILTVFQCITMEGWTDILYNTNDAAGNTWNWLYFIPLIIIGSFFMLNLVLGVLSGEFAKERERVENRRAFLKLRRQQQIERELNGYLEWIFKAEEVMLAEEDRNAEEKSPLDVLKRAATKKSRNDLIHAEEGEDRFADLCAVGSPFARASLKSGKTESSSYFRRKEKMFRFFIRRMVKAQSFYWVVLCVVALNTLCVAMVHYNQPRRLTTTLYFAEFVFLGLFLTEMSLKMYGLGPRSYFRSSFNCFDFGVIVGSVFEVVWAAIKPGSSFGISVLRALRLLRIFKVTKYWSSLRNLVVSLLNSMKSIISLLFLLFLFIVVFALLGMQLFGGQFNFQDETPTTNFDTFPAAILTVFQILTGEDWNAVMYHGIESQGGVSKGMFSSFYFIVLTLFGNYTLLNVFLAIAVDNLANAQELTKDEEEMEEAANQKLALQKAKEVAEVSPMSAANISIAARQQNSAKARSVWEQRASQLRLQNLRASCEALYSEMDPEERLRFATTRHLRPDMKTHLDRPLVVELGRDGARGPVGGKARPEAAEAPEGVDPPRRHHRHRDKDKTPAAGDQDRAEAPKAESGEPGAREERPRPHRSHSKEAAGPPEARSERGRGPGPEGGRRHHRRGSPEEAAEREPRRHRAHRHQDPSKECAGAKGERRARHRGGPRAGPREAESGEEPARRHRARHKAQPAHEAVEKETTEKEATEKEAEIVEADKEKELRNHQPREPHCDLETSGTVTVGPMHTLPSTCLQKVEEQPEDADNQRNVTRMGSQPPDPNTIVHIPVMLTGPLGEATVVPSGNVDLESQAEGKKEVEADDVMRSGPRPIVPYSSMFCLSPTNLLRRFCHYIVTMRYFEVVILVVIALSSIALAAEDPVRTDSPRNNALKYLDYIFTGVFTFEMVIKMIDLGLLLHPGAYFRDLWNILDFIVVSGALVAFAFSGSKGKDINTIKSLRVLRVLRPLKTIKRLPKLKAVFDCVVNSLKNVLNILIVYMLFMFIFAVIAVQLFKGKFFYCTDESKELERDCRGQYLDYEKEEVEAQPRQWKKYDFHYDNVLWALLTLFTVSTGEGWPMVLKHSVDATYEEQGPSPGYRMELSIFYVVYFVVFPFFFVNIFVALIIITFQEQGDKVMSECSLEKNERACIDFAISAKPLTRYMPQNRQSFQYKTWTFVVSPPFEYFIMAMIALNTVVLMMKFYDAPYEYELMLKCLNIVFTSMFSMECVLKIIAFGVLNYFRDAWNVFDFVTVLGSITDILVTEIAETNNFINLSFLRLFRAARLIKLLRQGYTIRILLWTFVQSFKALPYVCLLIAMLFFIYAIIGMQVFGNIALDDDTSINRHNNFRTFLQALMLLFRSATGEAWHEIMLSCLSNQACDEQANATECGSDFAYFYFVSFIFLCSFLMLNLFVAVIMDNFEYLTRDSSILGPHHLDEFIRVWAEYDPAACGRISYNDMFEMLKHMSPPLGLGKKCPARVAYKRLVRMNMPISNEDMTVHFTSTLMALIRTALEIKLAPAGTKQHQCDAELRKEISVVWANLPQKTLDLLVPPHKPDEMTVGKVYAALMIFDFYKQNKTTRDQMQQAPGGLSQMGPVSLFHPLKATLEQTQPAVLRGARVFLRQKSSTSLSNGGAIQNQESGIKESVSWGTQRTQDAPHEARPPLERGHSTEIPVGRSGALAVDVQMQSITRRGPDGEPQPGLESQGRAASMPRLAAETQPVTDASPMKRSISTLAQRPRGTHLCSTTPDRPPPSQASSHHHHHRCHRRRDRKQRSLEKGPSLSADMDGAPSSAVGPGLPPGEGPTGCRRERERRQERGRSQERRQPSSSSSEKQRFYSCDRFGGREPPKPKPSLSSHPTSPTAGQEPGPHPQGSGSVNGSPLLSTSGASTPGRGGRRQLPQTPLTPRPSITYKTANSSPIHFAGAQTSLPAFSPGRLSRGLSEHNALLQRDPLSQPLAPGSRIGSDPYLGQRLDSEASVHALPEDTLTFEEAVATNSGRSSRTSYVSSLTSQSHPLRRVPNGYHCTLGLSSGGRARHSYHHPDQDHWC

With `N=C1S/C(=C\c2ccc(-c3cccc(Cl)c3)o2)C(=O)N1c1nccs1` the inhibition was 35.6% (inactive).
`Cc1cccc2sc(NC(=O)c3cccc(S(=O)(=O)N4CCc5ccccc54)c3)nc12` was tested, and the inhibition was 68.3% (active).
For `COc1ccc(NC2CCCN(C(=O)c3csc(C(C)C)n3)C2)cc1OC` (stereo not given), the inhibition was -10% (inactive).
`Cc1nsc(Nc2ccccc2)c1C#N` was tested, and the inhibition was 36.6% (inactive).
For `Cc1cc(Cl)c(OCCOCCN2CCCCC2)c(Br)c1`, the inhibition was -0.3% (inactive).
For `COc1ccc(C(=O)NCCCOc2cccc(NC(C)=O)c2)cc1`, the inhibition was 21.8% (inactive).
For `Cc1cc(=O)cc(C)n1-c1ccc(Cl)cc1`, the inhibition was 7.3% (inactive).
`CCn1c(C)c(CS(=O)(=O)c2ccccc2)[nH]c1=O` was tested, and the inhibition was 73.9% (active).
`O=C(N/N=C/c1cccc([N+](=O)[O-])c1)c1cc(-c2ccc3c(c2)OCO3)n[nH]1` was tested, and the inhibition was 3.3% (inactive).
With `Nc1ccc2c(c1)C/C(=C/c1ccco1)C2=O` the inhibition was 87.9% (active).
`COc1ccc(CCN(C(=S)Nc2ccccc2)C2CC(=O)N(c3ccccc3)C2=O)cc1` (stereo not given) was tested, and the inhibition was 6.3% (inactive).
With `CCc1nnc(N/N=C/c2c(Cl)cccc2Cl)n1N` the inhibition was -7.9% (inactive).
With `COC(=O)c1ccc(NC(=O)CCn2cccc2)cc1` the inhibition was 3.2% (inactive).
For `CCCCCCn1c(=O)[nH]c2nc3cc(N)c(C)cc3nc2c1=O`, the inhibition was 4.4% (inactive).
With `O=C(COc1ccccc1Cl)c1ccc[nH]1` the inhibition was 53.6% (active).
For `Cc1cccc(Oc2sc(C(=O)c3ccccc3)c(N)c2C#N)c1C`, the inhibition was 4.2% (inactive).
For `Cc1[nH][nH]c(=O)c1C(c1ccc(-c2ccc(Cl)cc2Cl)o1)c1c(C)[nH][nH]c1=O`, the inhibition was 2% (inactive).
For `Cc1nc2ccc(NC(=O)N(C(C)C)C(C)C)cc2s1`, the inhibition was 10.4% (inactive).
In the case of `CS(=O)(=O)NCCSCc1c(Cl)cccc1Cl`, the inhibition is reported as 28.1% (inactive).
In the case of `O=[N+]([O-])c1ccc(/C=N\NS(=O)(=O)c2ccc(F)cc2)o1`, the inhibition is reported as -7% (inactive).
With `CCOc1cc(C(=O)O)cc(Cl)c1OC` the inhibition was 0.7% (inactive).
`O=C1C(Cc2ccccc2)NC(=S)N1Cc1ccccc1` (stereo not given) was tested, and the inhibition was -4.6% (inactive).
With `O=C(COC(=O)c1cnccn1)Nc1ccc(Cl)cc1` the inhibition was 3.8% (inactive).
With `Cc1ccc(NC(=O)CN(C)c2ccc(S(=O)(=O)N3CCCC3)cn2)cc1` the inhibition was -2.9% (inactive).
In the case of `CC1(C)Cc2nc3sc(C(=O)O)c(N)c3cc2CS1`, the inhibition is reported as 54.6% (active).
`c1ccc(Cc2nnc3sc(-c4cccnc4)nn23)cc1` was tested, and the inhibition was -12.8% (inactive).
`OC[C@@H]1CCCN1Cc1cn(-c2ccccc2)nc1-c1ccc2c(c1)OCO2` was tested, and the inhibition was 8.1% (inactive).
In the case of `Cc1ccc(CSc2nnc(SCC(=O)N/N=C/c3c[nH]c4ccccc34)s2)cc1`, the inhibition is reported as 59.7% (active).
With `CC1CCCN(C(=O)c2ccc3c(c2NCCO)C(=O)c2ccccc2C3=O)C1` (stereo not given) the inhibition was -10.5% (inactive).
In the case of `COc1cc(/C=N/N=C(/C(=O)c2ccccc2)c2ccccc2)cc(OC)c1O`, the inhibition is reported as -2.5% (inactive).
In the case of `COc1ccc(N2CC(C(=O)N/N=C/c3c[nH]c4ccccc34)CC2=O)cc1` (stereo not given), the inhibition is reported as 17.8% (inactive).
`Cc1cccc(NC(=O)CCN2C(=O)C3C4C=CC(C4)C3C2=O)n1` (stereo not given) was tested, and the inhibition was 22% (inactive).
For `CC(C)c1csc(CN2CCN(Cc3ccccc3)C(CCO)C2)n1` (stereo not given), the inhibition was 11.5% (inactive).
`COc1ccc(Nc2c(-c3ccc(OC)cc3)nc3cnccn23)cc1` was tested, and the inhibition was -9.1% (inactive).
For `COc1cccc(C2CC(=O)N3CN(c4cccc(Cl)c4C)CSC3=C2C#N)c1OC` (stereo not given), the inhibition was 73.5% (active).
With `Cc1ccc(NC(=O)Cn2nnc(C(=O)NCc3ccc4c(c3)OCO4)c2N)cc1` the inhibition was 9.7% (inactive).
For `CC1=C(C(=O)O)N2C(=O)[C@@H](NC(=O)[C@H](N)c3ccccc3)[C@H]2SC1`, the inhibition was -20.5% (inactive).
`COc1ccc(NC(=O)CCC(=O)N(Cc2ccc(OC)c(OC)c2)c2nccs2)cc1` was tested, and the inhibition was 6% (inactive).
`CCNC(=O)NC(=O)COC(=O)C1CSC2(C)CCC(=O)N12` (stereo not given) was tested, and the inhibition was 3.1% (inactive).
For `COc1ccc(OC)c(C2CC(=O)N3CN(c4ccccc4F)CSC3=C2C#N)c1` (stereo not given), the inhibition was 29.3% (inactive).
With `O=c1[nH]c(C2CCCN(S(=O)(=O)c3ccc(F)cc3)C2)nc2c1nnn2Cc1ccccc1` (stereo not given) the inhibition was -1% (inactive).
With `CC(C)OC(=O)c1cc2c(ccn2-c2ccc(F)cc2)n1CC(=O)N1CCN(C(=O)c2ccco2)CC1` the inhibition was 40.4% (inactive).
`Cc1ccc(CNC(=O)c2ccc(S(=O)(=O)Nc3c(C)n(C)n(-c4ccccc4)c3=O)cc2)cc1` was tested, and the inhibition was 0.9% (inactive).
`CC1CN(C(=O)CCCN2C(=O)c3ccccc3C2=O)CC(C)O1` (stereo not given) was tested, and the inhibition was -7.3% (inactive).
For `COc1ccc2nc(-c3ccccc3)[nH]c2c1`, the inhibition was 11.7% (inactive).
In the case of `O=C(NCc1ccccc1)c1ccc2nc(-c3ccco3)c(-c3ccco3)nc2c1`, the inhibition is reported as 55.4% (inactive) and the inhibition (measured here: average of repeat tests) is reported as 20.4%.
With `COc1cc(C2CC(=O)Nc3n[nH]c(-c4ccccc4)c32)cc(OC)c1OC` (stereo not given) the inhibition was 8.3% (inactive).
With `O=C(O)c1ccc(Cl)c2c1C1C=CCC1C(c1ccccn1)N2` (stereo not given) the inhibition was 23.7% (inactive).
With `O=C(O)CCNS(=O)(=O)c1ccc(Oc2ccccc2)cc1` the inhibition was -1.3% (inactive).
`CSc1nc(N2CCN(c3ccccc3)CC2)cc(N2CCN(c3ccccc3)CC2)n1` was tested, and the inhibition was 18.7% (inactive).
For `O=C1NN(c2ccccc2)C(=O)/C1=C\c1ccc(-c2cc([N+](=O)[O-])ccc2O)o1`, the inhibition was 31.4% (inactive).
With `CCCCN(C)C(=O)CSc1nc(NCc2ccc(OC)cc2)c2ccccc2n1` the inhibition was -1% (inactive).
In the case of `Cc1ccc(C)c(SCC(=O)NC(=O)Nc2ccc3c(c2)OCCO3)c1`, the inhibition is reported as 1.2% (inactive).
With `O=C1/C(=C/c2ccco2)Cc2ccccc21` the inhibition was 11.1% (inactive).
In the case of `CCCCn1c(O)c(/C=C/C=C/C=Nc2ccccc2)sc1=S`, the inhibition is reported as 71.6% (active).
For `CC(/C=N/NC(=O)c1cc(-c2ccncc2)nc2ccccc12)=C\c1ccco1`, the inhibition was 43.6% (inactive).
For `CCCn1c(C(C)Nc2nc(-c3ccc(Cl)c([N+](=O)[O-])c3)cs2)nc2cc(Cl)c(N3CCCCC3)cc21` (stereo not given), the inhibition was 21% (inactive).
For `C=CCNC(=O)/C(C#N)=C/c1cn(-c2ccccc2)nc1-c1ccc(OC)c([N+](=O)[O-])c1`, the inhibition was 25.3% (inactive).
In the case of `O=C1C2C3C=CC(C3)C2C(=O)N1c1n[nH]c(-c2ccccc2)n1` (stereo not given), the inhibition is reported as 11% (inactive).
